Columns and labels:
Test in all cases: log2 ratio of Biotin-Ahx-Ub-VS probe labelling (fragment/DMSO); higher = less target engagement (more negative = stronger competition), active = hit call of the paper (q ≤ 0.05, log2 ratio ≤ -1)
Settings in all cases: compound concentration: 200 uM; treatment time: 3 h
USP9X = USP9X (UniProt Q93008)
In short: (§1)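 HEK293T lysate (495 µg per sample, in Tris/CHAPS/IGEPAL buffer with protease inhibitors) was exposed in triplicate for 3 h to fragment at 200 µM or to vehicle, then to Biotin-Ahx-Ub-VS at 0.5 µM final for 1 h. Labelled DUBs were enriched on NeutrAvidin, digested with LysC and trypsin, and analysed by diaPASEF LC-MS/MS. Spectronaut label-free quantities were normalised to the global median, and values are average log2 ratios of fragment over vehicle from an unpaired t-test. Only proteins with ≥2 unique peptides were used.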

UniProt O00487 = target: UniProt O00487
Chain of UniProt O00487 (O00487 whole entry): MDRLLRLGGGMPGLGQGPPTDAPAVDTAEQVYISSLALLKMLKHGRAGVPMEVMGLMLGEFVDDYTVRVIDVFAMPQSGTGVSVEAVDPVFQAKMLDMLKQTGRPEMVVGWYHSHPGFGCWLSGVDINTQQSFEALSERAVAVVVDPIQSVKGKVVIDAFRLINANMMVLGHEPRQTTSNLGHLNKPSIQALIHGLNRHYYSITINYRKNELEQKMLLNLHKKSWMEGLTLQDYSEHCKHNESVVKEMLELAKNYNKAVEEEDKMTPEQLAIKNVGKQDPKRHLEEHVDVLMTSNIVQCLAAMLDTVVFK
In short: as §1

UniProt O00507 = target: UniProt O00507
In short: as §1

UniProt P51784 = target: UniProt P51784
Chain of UniProt P51784 (P51784 whole entry): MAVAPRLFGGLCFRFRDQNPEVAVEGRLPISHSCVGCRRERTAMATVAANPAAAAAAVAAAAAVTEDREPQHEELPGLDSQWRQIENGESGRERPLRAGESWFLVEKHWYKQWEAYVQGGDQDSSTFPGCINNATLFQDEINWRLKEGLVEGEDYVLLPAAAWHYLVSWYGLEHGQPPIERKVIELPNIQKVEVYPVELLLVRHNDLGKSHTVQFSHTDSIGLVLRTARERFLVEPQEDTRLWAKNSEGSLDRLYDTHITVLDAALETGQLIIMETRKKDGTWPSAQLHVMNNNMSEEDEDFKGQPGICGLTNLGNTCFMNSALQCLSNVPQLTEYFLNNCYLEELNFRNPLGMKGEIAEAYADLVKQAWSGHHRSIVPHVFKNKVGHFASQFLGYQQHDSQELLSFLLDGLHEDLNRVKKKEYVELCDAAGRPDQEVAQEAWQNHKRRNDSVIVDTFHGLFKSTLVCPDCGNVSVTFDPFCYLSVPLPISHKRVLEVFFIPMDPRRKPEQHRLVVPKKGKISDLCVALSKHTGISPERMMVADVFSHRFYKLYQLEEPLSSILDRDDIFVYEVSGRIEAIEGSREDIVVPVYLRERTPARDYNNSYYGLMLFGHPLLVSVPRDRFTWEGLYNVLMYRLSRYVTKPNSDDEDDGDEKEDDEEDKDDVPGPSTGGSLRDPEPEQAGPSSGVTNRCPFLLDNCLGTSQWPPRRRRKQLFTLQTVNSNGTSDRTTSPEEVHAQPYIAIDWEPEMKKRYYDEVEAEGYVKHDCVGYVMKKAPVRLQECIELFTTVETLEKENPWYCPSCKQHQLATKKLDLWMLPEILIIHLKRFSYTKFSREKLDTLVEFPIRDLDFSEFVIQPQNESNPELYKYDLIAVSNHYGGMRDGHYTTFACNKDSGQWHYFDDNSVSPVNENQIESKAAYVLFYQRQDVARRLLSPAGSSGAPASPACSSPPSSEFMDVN
In short: as §1

UniProt Q5T2D3 = target: T1, UniProt Q5T2D3
T1 sequence (whole entry): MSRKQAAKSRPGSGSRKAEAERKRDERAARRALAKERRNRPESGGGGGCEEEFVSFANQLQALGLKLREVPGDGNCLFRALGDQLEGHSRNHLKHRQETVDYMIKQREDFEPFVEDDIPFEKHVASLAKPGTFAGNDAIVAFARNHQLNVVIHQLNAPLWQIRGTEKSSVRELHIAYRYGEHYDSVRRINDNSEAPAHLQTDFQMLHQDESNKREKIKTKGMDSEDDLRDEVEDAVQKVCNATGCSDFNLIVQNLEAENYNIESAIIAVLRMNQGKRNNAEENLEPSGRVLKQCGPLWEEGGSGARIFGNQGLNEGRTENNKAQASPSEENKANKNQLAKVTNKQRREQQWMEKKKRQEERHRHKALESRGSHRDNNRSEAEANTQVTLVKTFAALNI
In short: as §1

UniProt Q8TE49 = target: T2, UniProt Q8TE49
T2 sequence (whole entry): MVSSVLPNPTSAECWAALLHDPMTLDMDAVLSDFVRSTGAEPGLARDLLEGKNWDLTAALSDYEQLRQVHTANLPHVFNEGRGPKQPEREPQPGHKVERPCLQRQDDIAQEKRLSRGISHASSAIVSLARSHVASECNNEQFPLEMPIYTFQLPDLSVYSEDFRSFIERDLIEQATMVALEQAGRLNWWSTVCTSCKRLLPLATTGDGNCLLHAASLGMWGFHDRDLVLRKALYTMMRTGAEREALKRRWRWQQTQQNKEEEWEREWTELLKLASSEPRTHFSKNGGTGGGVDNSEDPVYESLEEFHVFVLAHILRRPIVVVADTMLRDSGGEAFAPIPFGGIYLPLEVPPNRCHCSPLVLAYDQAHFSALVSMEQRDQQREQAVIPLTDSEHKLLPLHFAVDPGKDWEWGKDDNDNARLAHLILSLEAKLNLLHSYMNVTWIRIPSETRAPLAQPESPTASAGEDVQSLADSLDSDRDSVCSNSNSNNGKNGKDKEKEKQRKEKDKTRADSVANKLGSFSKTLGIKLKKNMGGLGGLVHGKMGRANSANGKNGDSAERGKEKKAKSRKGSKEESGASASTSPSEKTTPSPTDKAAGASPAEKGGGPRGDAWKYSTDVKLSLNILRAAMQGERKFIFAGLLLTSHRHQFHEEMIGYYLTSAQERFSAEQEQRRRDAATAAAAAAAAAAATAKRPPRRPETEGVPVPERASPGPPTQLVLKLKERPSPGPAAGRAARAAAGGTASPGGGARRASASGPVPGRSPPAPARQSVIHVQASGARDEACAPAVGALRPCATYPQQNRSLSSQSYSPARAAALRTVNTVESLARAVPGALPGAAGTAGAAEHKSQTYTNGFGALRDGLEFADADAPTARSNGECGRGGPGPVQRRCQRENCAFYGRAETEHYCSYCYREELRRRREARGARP
In short: as §1

UniProt Q9P2H5 = target: T3, UniProt Q9P2H5
T3 sequence (whole entry): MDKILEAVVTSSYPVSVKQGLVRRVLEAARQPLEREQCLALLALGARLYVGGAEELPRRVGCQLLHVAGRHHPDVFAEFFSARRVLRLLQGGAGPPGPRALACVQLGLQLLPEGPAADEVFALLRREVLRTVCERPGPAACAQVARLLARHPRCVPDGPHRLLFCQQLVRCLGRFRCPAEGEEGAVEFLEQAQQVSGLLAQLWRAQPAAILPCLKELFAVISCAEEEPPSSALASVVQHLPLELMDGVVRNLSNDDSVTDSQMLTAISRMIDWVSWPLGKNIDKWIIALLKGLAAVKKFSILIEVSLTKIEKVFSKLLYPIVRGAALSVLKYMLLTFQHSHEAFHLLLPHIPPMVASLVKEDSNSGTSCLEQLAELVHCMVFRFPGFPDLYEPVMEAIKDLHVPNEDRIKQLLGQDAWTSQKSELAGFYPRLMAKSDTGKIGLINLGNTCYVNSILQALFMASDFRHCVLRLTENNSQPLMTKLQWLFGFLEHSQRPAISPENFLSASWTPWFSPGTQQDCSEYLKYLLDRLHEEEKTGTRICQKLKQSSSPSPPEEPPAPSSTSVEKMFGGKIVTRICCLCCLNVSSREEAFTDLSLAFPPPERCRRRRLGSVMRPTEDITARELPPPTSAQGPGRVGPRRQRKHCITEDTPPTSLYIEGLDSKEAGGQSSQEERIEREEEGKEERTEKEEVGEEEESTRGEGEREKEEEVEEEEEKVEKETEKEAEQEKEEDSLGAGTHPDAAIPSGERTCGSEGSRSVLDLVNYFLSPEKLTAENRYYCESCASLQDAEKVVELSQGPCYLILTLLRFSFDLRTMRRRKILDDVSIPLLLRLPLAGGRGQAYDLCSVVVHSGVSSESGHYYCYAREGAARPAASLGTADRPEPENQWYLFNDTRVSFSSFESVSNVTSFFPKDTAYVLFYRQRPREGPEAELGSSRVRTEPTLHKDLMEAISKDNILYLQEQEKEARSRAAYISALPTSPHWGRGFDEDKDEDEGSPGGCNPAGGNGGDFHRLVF
In short: as §1

UniProt Q9UGI0 = target: T4, UniProt Q9UGI0
T4 sequence (whole entry): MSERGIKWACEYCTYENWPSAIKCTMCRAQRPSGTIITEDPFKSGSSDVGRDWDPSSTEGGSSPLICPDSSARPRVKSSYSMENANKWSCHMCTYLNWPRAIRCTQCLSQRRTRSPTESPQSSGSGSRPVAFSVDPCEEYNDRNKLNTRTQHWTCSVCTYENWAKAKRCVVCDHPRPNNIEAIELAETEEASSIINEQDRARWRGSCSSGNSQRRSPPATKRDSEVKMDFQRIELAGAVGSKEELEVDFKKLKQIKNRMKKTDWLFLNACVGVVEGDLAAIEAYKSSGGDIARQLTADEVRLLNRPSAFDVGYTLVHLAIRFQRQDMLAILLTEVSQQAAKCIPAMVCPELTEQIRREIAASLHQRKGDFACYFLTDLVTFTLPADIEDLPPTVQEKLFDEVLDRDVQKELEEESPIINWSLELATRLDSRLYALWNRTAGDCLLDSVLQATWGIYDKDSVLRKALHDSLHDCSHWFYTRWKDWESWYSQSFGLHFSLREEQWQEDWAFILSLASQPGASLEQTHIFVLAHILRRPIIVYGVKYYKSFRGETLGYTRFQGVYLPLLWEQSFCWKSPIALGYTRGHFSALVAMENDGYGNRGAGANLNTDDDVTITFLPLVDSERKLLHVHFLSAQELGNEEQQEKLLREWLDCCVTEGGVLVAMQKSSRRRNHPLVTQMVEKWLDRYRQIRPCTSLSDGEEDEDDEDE
In short: as §1

YOD1 = target: T5, YOD1 (UniProt Q5VVQ6)
T5 sequence (whole entry): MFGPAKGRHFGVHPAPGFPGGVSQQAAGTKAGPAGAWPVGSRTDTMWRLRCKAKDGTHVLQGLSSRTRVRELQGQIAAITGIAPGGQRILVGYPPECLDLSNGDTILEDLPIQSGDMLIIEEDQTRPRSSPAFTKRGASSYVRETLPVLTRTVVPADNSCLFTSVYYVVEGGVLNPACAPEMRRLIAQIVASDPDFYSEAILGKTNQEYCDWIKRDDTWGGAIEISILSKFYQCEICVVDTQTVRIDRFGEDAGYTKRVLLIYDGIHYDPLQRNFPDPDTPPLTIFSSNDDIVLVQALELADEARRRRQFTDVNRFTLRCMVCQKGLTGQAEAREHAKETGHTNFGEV
In short: as §1

Measured: log2 ratio of Biotin-Ahx-Ub-VS probe labelling

Chain of USP9X (Q93008 whole entry, the tested form may be a part): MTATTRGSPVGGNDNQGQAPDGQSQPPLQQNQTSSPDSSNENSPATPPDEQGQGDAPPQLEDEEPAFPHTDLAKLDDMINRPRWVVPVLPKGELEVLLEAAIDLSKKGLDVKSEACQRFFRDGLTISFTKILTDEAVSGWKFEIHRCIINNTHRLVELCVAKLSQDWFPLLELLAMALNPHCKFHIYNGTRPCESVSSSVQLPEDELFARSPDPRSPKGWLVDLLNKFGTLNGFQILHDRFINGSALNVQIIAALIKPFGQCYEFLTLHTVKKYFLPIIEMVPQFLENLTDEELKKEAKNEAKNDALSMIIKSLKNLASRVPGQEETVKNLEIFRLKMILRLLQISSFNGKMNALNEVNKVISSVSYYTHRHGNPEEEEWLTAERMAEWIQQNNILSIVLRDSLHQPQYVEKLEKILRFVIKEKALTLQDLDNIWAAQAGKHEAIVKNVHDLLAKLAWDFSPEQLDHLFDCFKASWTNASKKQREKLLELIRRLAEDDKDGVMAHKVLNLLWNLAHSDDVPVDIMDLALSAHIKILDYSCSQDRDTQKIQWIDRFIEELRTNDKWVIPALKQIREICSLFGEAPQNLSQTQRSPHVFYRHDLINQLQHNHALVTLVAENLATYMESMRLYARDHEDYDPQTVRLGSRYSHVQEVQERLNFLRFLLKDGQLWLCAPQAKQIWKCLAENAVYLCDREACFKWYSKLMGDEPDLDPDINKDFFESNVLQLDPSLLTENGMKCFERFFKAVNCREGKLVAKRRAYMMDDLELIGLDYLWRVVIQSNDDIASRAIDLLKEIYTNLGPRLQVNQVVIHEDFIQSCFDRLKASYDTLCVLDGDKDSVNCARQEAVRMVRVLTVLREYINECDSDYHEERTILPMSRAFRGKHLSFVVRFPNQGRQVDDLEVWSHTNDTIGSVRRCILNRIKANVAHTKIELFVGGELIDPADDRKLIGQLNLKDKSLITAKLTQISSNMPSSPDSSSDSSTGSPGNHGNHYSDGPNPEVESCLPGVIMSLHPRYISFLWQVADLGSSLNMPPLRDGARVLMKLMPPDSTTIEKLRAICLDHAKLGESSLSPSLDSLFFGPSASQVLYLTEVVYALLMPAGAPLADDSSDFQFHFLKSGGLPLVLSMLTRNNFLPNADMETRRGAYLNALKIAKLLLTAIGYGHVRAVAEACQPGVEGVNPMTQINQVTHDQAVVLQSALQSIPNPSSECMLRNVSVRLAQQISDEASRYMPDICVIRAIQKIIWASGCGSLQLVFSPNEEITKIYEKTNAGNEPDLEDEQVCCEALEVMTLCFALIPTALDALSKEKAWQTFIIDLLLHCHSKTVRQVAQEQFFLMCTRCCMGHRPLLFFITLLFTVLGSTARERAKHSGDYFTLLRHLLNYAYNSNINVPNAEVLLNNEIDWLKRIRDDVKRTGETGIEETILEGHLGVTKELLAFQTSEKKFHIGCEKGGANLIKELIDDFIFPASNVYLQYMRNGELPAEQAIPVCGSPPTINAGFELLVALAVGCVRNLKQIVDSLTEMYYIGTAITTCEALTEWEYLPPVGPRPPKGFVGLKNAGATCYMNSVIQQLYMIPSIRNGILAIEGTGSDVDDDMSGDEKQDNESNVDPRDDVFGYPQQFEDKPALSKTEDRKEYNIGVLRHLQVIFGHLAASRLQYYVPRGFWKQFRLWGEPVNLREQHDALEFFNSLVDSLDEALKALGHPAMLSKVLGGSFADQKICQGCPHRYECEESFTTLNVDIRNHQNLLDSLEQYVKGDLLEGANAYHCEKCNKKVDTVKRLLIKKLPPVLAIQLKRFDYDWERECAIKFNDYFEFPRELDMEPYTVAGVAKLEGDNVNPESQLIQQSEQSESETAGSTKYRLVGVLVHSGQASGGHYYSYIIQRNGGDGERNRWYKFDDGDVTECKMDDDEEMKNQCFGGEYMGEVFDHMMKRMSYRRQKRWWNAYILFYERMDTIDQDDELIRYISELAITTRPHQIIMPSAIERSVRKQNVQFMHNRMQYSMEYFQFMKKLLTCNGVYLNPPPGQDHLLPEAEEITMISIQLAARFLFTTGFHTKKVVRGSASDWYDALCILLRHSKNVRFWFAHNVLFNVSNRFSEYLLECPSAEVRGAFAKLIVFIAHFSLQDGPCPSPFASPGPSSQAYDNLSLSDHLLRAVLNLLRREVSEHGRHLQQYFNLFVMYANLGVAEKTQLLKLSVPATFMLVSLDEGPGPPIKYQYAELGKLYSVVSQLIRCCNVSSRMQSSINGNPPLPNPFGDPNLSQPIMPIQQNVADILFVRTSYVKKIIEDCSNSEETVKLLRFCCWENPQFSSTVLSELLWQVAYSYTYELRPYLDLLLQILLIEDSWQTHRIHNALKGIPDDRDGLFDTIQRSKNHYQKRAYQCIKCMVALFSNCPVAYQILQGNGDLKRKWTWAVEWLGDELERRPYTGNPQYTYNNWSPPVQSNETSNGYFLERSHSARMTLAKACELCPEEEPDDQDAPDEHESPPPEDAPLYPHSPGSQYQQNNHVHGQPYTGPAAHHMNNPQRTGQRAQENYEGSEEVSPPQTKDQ

O=C(CCl)Nc1cc2c(cc1Cl)OCCO2
inactive: USP9X -0.246 | UniProt O00487 -0.0671 | UniProt O00507 0.223 | UniProt P51784 0.121 | UniProt Q5T2D3 -0.437 | UniProt Q8TE49 -0.908 | UniProt Q9P2H5 -0.253 | UniProt Q9UGI0 -0.402 | YOD1 0.302

Source: the supplement of paper PMC11732987, “Enantioselective OTUD7B fragment discovery through chemoproteomics screening and high-throughput optimisation” (Communications Chemistry, 2025)
